Data published in PubChem BioAssay (EPA / NIEHS).
Inconclusive results are not listed. Active and inactive are the calls of the source. The calls were made as follows, unless noted: active = hit-call score of the fitted dose curve at least 0.9, where 1 is the maximum; inconclusive = response in the unintended direction; inactive = score below 0.9.

Columns and labels:
[1] = system: Sodium/Iodide Symporter (NIS), SLC5A5 (gene 6528); assay: CPHEA_Stoker_NIS_Inhibition_RAIU: CPHEA's Radioactive Iodide Uptake (RAIU) Assay for Sodium/Iodide Symporter (NIS) Inhibition, Stoker and Laws Labs (AID 2283841)
In short: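 Iodide uptake through human NIS is measured in an engineered HEK293T line. Cells take up 125I (329pM final) for 2 hours at room temperature alongside chemicals at 0.001–100uM. Retained radioactivity is counted, and the signal is expressed against DMSO controls.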

[2] = CPHEA_Stoker_NIS_Cytotoxicity: Cytotoxicity Assessment for CPHEA's Radioactive Iodide Uptake (RAIU) Assay for Sodium/Iodide Symporter (NIS) Inhibition, Stoker and Laws Labs (AID 2283897);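 as to AC50: active means loss of ATP signal versus DMSO meaning cytotoxicity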
In short: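 ATP luminescence (Cell Titer Glo) measured viability, with loss of signal normalized to DMSO controls. Cells: hNIS-HEK293T-EPA, seeded 40 hours prior. Dosing: 0.001–100uM, 2 hours, room temperature, uptake buffer pH 7.4.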

[3] = CEETOX_H295R_11DCORT_noMTC: CeeTox H295R High-throughput Steroidogenesis Assay for 11-Deoxycortisol (11DCORT), maximum tolerated concentration (MTC) filtered results only (AID 2283911; active = hit-call score of the fitted dose curve at least 0.9, where 1 is the maximum; inactive = score below 0.9); conditions: actives raise or lower the signal
In short: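 H295R cells were prestimulated 48 h with 10 uM forskolin, then exposed 48 h to chemical (0.1% DMSO final). 11-Deoxycortisol in the medium was measured by MTBE extraction and HPLC-MS/MS, with bidirectional fitting versus DMSO and no MTC filtering of concentrations.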

[4] = CEETOX_H295R_OHPREG_noMTC: CeeTox H295R High-throughput Steroidogenesis Assay for OH-Pregnenolone (OHPREG), maximum tolerated concentration (MTC) filtered results only (AID 2283912; active = hit-call score of the fitted dose curve at least 0.9, where 1 is the maximum; inactive = score below 0.9); conditions: actives raise or lower the signal
In short: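 Readout is HPLC-MS/MS quantification of 17alpha-hydroxypregnenolone released by forskolin-stimulated H295R cells over 48 h of chemical exposure, DMSO as baseline.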

[5] = CEETOX_H295R_OHPROG_noMTC: CeeTox H295R High-throughput Steroidogenesis Assay for OH-Progesterone (OHPROG), maximum tolerated concentration (MTC) filtered results only (AID 2283914; active = hit-call score of the fitted dose curve at least 0.9, where 1 is the maximum; inactive = score below 0.9); conditions: actives raise or lower the signal
In short: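 Analysis uses all tested concentrations, without maximum-tolerated-concentration screening by MTT. H295R cells, forskolin-primed (10 uM, 48 h), receive chemical for 48 h; hormone in medium measured by HPLC-MS/MS, with bidirectional curve fitting against DMSO.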

[6] = target: zebrafish Thyroid Hormone Receptor beta (TRb), thrb (gene 30607) (UniProt Q9PVE4); assay: ATG_zfTRb_XSP2: Attagene TRANS-FACTORIAL Multi-Species (XSP1) HepG2 Assay for zebrafish Thyroid Hormone Receptor beta (TRb) (AID 2283836)
In short: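 Reporter transcripts measured by RT-PCR, 6-FAM labelling, HpaI digestion and capillary electrophoresis after 24 h chemical exposure. Human HepG2 cells carry an exogenous zebrafish TRb-GAL4 chimera; medium included 3 nM 6-alpha-fluorotestosterone plus 1.5 nM norgestrel.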

[7] = ATG_XTT_Cytotoxicity_XSP2: Cytotoxicity Assessment in the Attagene TRANS-FACTORIAL Multi-Species (XSP2) HepG2 Assay (AID 2283837)
In short: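 XTT-based cell number read-out in human HepG2 liver cells carrying transfected reporter units, measured 24 h after chemical dosing. Activity is signal loss versus DMSO baseline.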

[8] = target: human Thyroid hormone Receptor alpha (TRa), THRA (gene 7067) (UniProt P10827); assay: ATG_hTRa_XSP2: Attagene TRANS-FACTORIAL Multi-Species (XSP2) HepG2 Assay for human Thyroid hormone Receptor alpha (TRa) (AID 2283838)
In short: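 Reporter transcripts were read by RT-PCR with fluorescent primer extension, HpaI digestion and capillary electrophoresis. These came from HepG2 cells carrying multiplexed TRa-Gal4 TRANS constructs, harvested 24 hours after dosing. The medium also held 6-alpha-fluorotestosterone (3 nM) and norgestrel (1.5 nM), and increases were fitted against DMSO.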

[9] = target: frog Thyroid hormone Receptor alpha (TRa), thra-a (gene 397942) (UniProt P15204); assay: ATG_frTRa_XSP2: Attagene TRANS-FACTORIAL Multi-Species (XSP2) HepG2 Assay for frog Thyroid hormone Receptor alpha (TRa) (AID 2283839)
In short: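 HepG2 transiently transfected with multiplexed GAL4-UAS reporters driven by frog TRa-Gal4 chimeras; 24 h chemical exposure. Reporter mRNA quantified by RT-PCR, FAM labelling, HpaI digestion and capillary electrophoresis; gain of signal versus DMSO.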

[10] = target: human Thyroid hormone Receptor beta (TRb), THRB (gene 7068) (UniProt P10828); assay: ATG_hTRb_XSP2: Attagene TRANS-FACTORIAL Multi-Species (XSP2) HepG2 Assay for human Thyroid hormone Receptor beta (TRb) (AID 2283840);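 also: actives raise reporter mRNA so potency reflects agonist-like gain of signal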
In short: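 HepG2 transiently transfected with a multi-species panel including a human TRb–Gal4 chimera driving Gal4-UAS reporters; medium contained 3 nM 6-alpha-fluorotestosterone and 1.5 nM norgestrel. 24 h dosing; RT-PCR/capillary electrophoresis readout; positive-direction fit vs DMSO.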

Sequence of zebrafish Thyroid Hormone Receptor beta (TRb), thrb (gene 30607) (Q9PVE4 whole entry, looked up, the tested form may be a part): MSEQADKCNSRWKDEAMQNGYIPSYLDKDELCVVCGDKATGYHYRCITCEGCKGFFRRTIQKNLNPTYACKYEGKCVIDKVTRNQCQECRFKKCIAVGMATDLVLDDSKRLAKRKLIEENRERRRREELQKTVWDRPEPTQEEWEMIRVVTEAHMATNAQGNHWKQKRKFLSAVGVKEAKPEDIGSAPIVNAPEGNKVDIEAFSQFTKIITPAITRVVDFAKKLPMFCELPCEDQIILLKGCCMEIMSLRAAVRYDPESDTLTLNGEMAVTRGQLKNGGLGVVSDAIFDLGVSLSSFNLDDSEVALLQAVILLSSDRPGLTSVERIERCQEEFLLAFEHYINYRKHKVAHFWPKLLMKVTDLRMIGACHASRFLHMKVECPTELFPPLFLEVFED
Sequence of human Thyroid hormone Receptor alpha (TRa), THRA (gene 7067) (P10827 whole entry, looked up, the tested form may be a part): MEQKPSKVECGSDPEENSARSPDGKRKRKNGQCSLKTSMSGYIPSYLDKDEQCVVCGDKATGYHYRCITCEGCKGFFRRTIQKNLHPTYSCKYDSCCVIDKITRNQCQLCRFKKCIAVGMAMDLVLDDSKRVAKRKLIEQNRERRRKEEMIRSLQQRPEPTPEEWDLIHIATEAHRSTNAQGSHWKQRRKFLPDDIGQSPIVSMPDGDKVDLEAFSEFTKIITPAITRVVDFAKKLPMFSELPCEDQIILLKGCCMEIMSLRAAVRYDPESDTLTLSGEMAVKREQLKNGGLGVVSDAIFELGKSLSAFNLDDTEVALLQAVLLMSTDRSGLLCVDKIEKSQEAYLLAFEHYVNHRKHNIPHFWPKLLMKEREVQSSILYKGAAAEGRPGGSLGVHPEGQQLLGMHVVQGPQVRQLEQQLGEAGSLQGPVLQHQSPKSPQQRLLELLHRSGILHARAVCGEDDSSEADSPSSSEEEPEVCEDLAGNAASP
Sequence of frog Thyroid hormone Receptor alpha (TRa), thra-a (gene 397942) (P15204 whole entry, looked up, the tested form may be a part): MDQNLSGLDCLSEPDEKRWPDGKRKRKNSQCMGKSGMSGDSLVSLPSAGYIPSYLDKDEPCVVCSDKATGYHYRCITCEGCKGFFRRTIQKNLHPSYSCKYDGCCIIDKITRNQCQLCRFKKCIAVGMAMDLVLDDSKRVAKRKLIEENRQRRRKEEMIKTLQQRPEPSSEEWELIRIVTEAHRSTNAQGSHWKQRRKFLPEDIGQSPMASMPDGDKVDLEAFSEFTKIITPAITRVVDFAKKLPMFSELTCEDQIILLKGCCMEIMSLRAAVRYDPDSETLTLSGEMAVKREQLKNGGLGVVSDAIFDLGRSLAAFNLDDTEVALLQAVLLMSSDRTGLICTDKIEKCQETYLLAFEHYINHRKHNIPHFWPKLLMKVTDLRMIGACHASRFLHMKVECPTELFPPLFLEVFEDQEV
Sequence of human Thyroid hormone Receptor beta (TRb), THRB (gene 7068) (P10828 whole entry, looked up, the tested form may be a part): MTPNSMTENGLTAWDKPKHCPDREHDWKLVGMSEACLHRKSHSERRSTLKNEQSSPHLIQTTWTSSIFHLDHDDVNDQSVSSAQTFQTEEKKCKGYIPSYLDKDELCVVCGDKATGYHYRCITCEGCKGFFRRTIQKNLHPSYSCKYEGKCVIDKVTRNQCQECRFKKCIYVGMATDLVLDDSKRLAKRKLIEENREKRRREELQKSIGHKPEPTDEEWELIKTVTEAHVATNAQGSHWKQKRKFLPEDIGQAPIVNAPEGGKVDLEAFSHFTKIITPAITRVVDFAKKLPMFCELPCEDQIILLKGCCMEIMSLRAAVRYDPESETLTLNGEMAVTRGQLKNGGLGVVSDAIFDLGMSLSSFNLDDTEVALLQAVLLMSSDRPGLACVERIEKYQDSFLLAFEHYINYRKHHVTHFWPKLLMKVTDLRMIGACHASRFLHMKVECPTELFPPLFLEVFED

**Q.** What does the source list for `CCOc1ccc(N=Nc2ccc(C=Cc3ccc(N=Nc4ccc(OCC)cc4)cc3S(=O)(=O)O)c(S(=O)(=O)O)c2)cc1`?
**A.** outcome [1]: inactive; outcome [2]: inactive

**Q.** Which outcome [1] does the source give for `CCc1cc(Cc2cc(CC)cc(C(C)(C)C)c2O)c(O)c(C(C)(C)C)c1` here?
**A.** inactive

**Q.** What does the source list for `[O-]n1ccccc1=S.[O-]n1ccccc1=S.[Zn+2]`?
**A.** AC50 [1]: 18.1 µM (active); outcome [2]: inactive

**Q.** Which results are given for `CC(CN=Cc1ccccc1O)N=Cc1ccccc1O` (configuration not stated)?
**A.** outcome [1]: inactive; outcome [2]: inactive

**Q.** What does the source list for `O=[N+]([O-])c1ccc(O)cc1C(F)(F)F`?
**A.** outcome [1]: inactive; outcome [2]: inactive

**Q.** For `CCCCCC(C=O)=Cc1ccccc1`, which outcome [1] is on record?
**A.** inactive

**Q.** And the outcome [2]?
**A.** inactive

**Q.** Which results are given for `O=C(CC(=O)c1ccccc1)c1ccccc1`?
**A.** outcome [1]: inactive; outcome [2]: inactive

**Q.** Which results are given for `O=C(c1ccccc1)C(O)c1ccccc1` (configuration not stated)?
**A.** outcome [1]: inactive; outcome [2]: inactive

**Q.** Which outcome [3] does the source give for `COc1ccc(OC)c(N=Nc2c(O)ccc3ccccc23)c1` here?
**A.** inactive

**Q.** And the outcome [4]?
**A.** inactive

**Q.** What about the outcome [5] of the same compound?
**A.** inactive

**Q.** For `Cc1ccc(S(=O)(=O)Oc2ccc(N=Nc3ccc(-c4ccc(N=Nc5c(O)ccc6cc(S(=O)(=O)O)cc(S(=O)(=O)O)c56)c(C)c4)cc3C)cc2)cc1`, which outcome [1] is on record?
**A.** inactive

**Q.** What about the AC50 [2] of the same compound?
**A.** 13 µM (active)

**Q.** With `O=CCc1ccccc1` as the compound, how does the outcome [2] read?
**A.** inactive

**Q.** Which results are given for `CCCCCCCCCCCCCCN(CCO)CCO`?
**A.** outcome [1]: inactive; outcome [2]: inactive

**Q.** For `C=C(C)C(=O)OCCOC1CC2CC1C1C=CCC21` (configuration not stated), which outcome [1] is on record?
**A.** inactive

**Q.** And the outcome [2]?
**A.** inactive

**Q.** What does the source list for `COc1ccc(N=Nc2cc(C)c(N=Nc3ccc(S(=O)(=O)O)cc3)cc2OC)cc1`?
**A.** outcome [1]: inactive; outcome [2]: inactive

**Q.** With `CCCCCCCCSCCO` as the compound, how does the outcome [1] read?
**A.** inactive

**Q.** What about the outcome [2] of the same compound?
**A.** inactive

**Q.** Which outcome [6] does the source give for `O=c1c(O)c(-c2ccc(O)cc2)oc2cc(O)cc(O)c12` here?
**A.** inactive

**Q.** And the outcome [7]?
**A.** inactive

**Q.** And the outcome [8]?
**A.** inactive

**Q.** And the outcome [9]?
**A.** inactive

**Q.** What about the outcome [10] of the same compound?
**A.** inactive

**Q.** What about the outcome [1] of the same compound?
**A.** inactive

**Q.** What about the outcome [2] of the same compound?
**A.** inactive

**Q.** Which results are given for `Cc1cc(=O)oc2cc(N(C)C)ccc12`?
**A.** outcome [6]: inactive; outcome [7]: inactive; outcome [8]: inactive; outcome [9]: inactive; outcome [10]: inactive

**Q.** Which results are given for `c1ccc(Oc2ccccc2)cc1`?
**A.** outcome [1]: inactive; outcome [2]: inactive

**Q.** With `C=C[Si]1(C)O[Si](C)(C=C)O[Si](C)(C=C)O[Si](C)(C=C)O1` (configuration not stated) as the compound, how does the outcome [3] read?
**A.** inactive

**Q.** What about the outcome [4] of the same compound?
**A.** inactive

**Q.** And the AC50 [5]?
**A.** 87.1 µM (active)

**Q.** What does the source list for `OCc1cccc(Oc2ccccc2)c1`?
**A.** outcome [6]: inactive; outcome [7]: inactive; outcome [8]: inactive; outcome [9]: inactive; outcome [10]: inactive

**Q.** With `CCCCCCCCC=CCCCCCCCC1=NCCN1CCO` as the compound, how does the outcome [1] read?
**A.** inactive

**Q.** And the outcome [2]?
**A.** inactive

**Q.** With `BrCc1cccc(Oc2ccccc2)c1` as the compound, how does the outcome [6] read?
**A.** inactive

**Q.** What about the outcome [8] of the same compound?
**A.** inactive

**Q.** What about the outcome [9] of the same compound?
**A.** inactive

**Q.** What about the outcome [10] of the same compound?
**A.** inactive

**Q.** And the outcome [1]?
**A.** inactive

**Q.** What about the outcome [2] of the same compound?
**A.** inactive

**Q.** With `C[C@H]1O[C@@H](O[C@H]2[C@@H](O)C[C@H](O[C@H]3[C@@H](O)C[C@H](O[C@H]4CC[C@@]5(C)[C@H](CC[C@@H]6[C@@H]5C[C@@H](O)[C@]5(C)[C@@H](C7=CC(=O)OC7)CC[C@]65O)C4)O[C@@H]3C)O[C@@H]2C)C[C@H](O)[C@@H]1O` as the compound, how does the AC50 [1] read?
**A.** 1.12 µM (active)

**Q.** And the outcome [2]?
**A.** inactive

**Q.** Which results are given for `CCc1cc(C(C)(C)C)c(O)c(C(C)(C)C)c1`?
**A.** outcome [1]: inactive; outcome [2]: inactive

**Q.** With `C=C1CC[C@H](O)C/C1=C/C=C1\CCC[C@]2(C)[C@@H]([C@H](C)/C=C/[C@H](C)C(C)C)CC[C@@H]12` as the compound, how does the outcome [1] read?
**A.** inactive

**Q.** And the outcome [2]?
**A.** inactive

**Q.** For `O=C(Nc1ccc2c(O)c(N=Nc3ccc(N=Nc4ccc(S(=O)(=O)O)cc4)cc3)c(S(=O)(=O)O)cc2c1)c1ccccc1`, which outcome [4] is on record?
**A.** inactive

**Q.** What about the outcome [5] of the same compound?
**A.** inactive
